Inconclusive results are not listed. Some compounds were tested as several samples or in several runs, with calls that do not always agree. Activity calls are given as the source filed them. Unless noted, the call rests on the fitted dose curve; in most records, active means well fitted curve in the direction sought with a large enough effect; inconclusive means small, poorly fitted or top-dose-only effect, or another doubt; inactive means no such curve, though single readings can be large; an effect the other way counts as inactive or inconclusive.
Tested on: not listed separately
Assay: qHTS assay for small molecule agonists of the antioxidant response element (ARE) signaling pathway (AID 651741; active means well fitted activation curve with a large enough effect in the signal ratio; the % refers to the signal ratio; further: potency means the concentration at half of the fitted maximal effect; on activation: % of control where 0% means no effect)
Details: HepG2 ARE-bla reporter, beta-lactamase FRET ratio, 16 h; series mostly up to 96 µM; activation: at the top concentration
Procedure, shortened: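 Beta-lactamase reporter expression driven by the antioxidant response element in HepG2 cells was detected by fluorescence with LiveBLAzer B/G FRET substrate (2 h, room temperature) following 16 h compound treatment at 37 C.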

| SMILES | Potency |
| --- | --- |
| C=CCCC | 66.8 µM (active) |
| O=C1C(Cl)=C(Cl)C(=O)c2ccccc21 | 2.73 µM (active) |
| Oc1cc(Cl)cc(Cl)c1Cl | 66.8 µM (active) |
| Cc1ccc([N+](=O)[O-])cc1N | 33.5 µM (active) and inactive |
| CON=C(C(=O)OC)c1ccccc1CO/N=C(\C)c1cccc(C(F)(F)F)c1 | 8.63 µM (active) |
| ClC1=C(Cl)[C@]2(Cl)[C@H]3[C@H]([C@@H]4C=C[C@H]3C4)[C@]1(Cl)C2(Cl)Cl | 61.1 µM (active) |
| [O-][N+](=Nc1ccccc1)c1ccccc1 | 37.6 µM (active) |
| COS(C)(=O)=O | 42.2 µM (active) |

Tested on: not listed separately
Assay: qHTS assay for small molecule activators of the p53 signaling pathway (AID 651743; active means well fitted activation curve with a large enough effect in the signal ratio, not every such curve was filed as active; the % refers to the signal ratio; further: potency means the concentration at half of the fitted maximal effect; on activation: % of control where 0% means no effect)
Details: HCT-116 p53RE-bla, beta-lactamase FRET ratio, 16 h; activation: stronger effect = higher value
Procedure, shortened: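 Here HCT-116 cells with an integrated p53-responsive beta-lactamase gene were incubated with compounds (16 hours, 37 C) after a 5-hour plating period; beta-lactamase activity was detected as fluorescence intensity via B/G FRET substrate.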

| SMILES | Potency | activation |
| --- | --- | --- |
| CON=C(C(=O)OC)c1ccccc1CO/N=C(\C)c1cccc(C(F)(F)F)c1 | 5.01 µM (active) |  |
| CC(C)NC(=O)N1CC(=O)N(c2cc(Cl)cc(Cl)c2)C1=O |  | -1.23% (inactive) |
| ClC1=C(Cl)[C@]2(Cl)[C@H]3[C@H]([C@@H]4C=C[C@H]3C4)[C@]1(Cl)C2(Cl)Cl |  | -0.297% (inactive) |

Tested on: not listed separately
Assay: qHTS assay for environmental chemicals that activate the Aryl hydrocarbon Receptor (AhR) signaling pathway (AID 651777); further: nearly all actives have a fitted effect of over 15% in size; further: potency means the concentration at half of the fitted maximal effect; on activation: % of control where 0% means no effect
Details: 1A2-DRE human hepatoma cells, luciferase, 24 h; activation: stronger effect = higher value
Procedure, shortened: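 Human hepatoma 1A2-DRE cells, stably carrying a dioxin response element and CYP1A2 promoter driving luciferase, were exposed to compounds for 24 hr at 37 C and 5% CO2. Luciferase signal was then read after 30 min One-Glo at room temperature.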

| SMILES | activation | Potency |
| --- | --- | --- |
| CCOP(=O)(SC(C)CC)N1CCSC1=O (stereo not given) | -0.193% (inactive) |  |
| C=CCCC |  | 22.4 µM (active) |
| O=C1C(Cl)=C(Cl)C(=O)c2ccccc21 |  | 50.1 µM (active) |
| O=C(Nc1ccccc1)c1ccccc1O |  | 44.7 µM (active) |
| CC(C)NC(=O)N1CC(=O)N(c2cc(Cl)cc(Cl)c2)C1=O | 14.5% (inactive) |  |
| ClC1=C(Cl)[C@]2(Cl)[C@H]3[C@H]([C@@H]4C=C[C@H]3C4)[C@]1(Cl)C2(Cl)Cl | 0.0639% (inactive) |  |

Target: Peroxisome proliferator-activated receptor alpha (Homo sapiens) (UniProt Q07869)
Assay: qHTS assay for small molecule agonists of the peroxisome proliferator-activated receptor alpha (PPARalpha) signaling pathway (AID 651778); further: % of control where 0% means no effect
Details: PathHunter PPARalpha complementation, chemiluminescence, 6 h; max response: stronger effect = higher value
Procedure, shortened: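 Cells plated at 2,000/well and held overnight at 37 C, 5% CO2, then compound added by pin tool for 6 hr; after PathHunter detection reagent and 60 min at room temperature, chemiluminescence from enzyme complementation was read.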

Chain of Peroxisome proliferator-activated receptor alpha (Homo sapiens) (Q07869 whole entry, looked up): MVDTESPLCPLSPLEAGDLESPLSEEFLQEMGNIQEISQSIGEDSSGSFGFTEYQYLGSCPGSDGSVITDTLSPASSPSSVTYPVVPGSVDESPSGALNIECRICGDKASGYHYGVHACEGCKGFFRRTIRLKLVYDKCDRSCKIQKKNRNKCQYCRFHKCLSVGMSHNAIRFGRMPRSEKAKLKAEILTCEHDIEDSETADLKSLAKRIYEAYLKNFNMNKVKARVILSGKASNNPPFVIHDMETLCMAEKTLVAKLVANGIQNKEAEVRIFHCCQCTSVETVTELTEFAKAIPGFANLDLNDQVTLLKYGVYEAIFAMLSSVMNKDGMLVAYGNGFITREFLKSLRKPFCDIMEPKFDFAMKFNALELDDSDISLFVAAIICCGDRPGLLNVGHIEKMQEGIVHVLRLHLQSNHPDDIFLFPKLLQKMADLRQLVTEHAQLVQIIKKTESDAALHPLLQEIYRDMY

| SMILES | max response |
| --- | --- |
| CCOP(=O)(SC(C)CC)N1CCSC1=O (stereo not given) | 1.22% (inactive) |
| O=C1C(Cl)=C(Cl)C(=O)c2ccccc21 | -10.7% (inactive) |
| N#CC(Br)(Br)C(N)=O | -5.1% (inactive) |
| CON=C(C(=O)OC)c1ccccc1CO/N=C(\C)c1cccc(C(F)(F)F)c1 | 3.69% (inactive) |
| CC(C)NC(=O)N1CC(=O)N(c2cc(Cl)cc(Cl)c2)C1=O | 0.394% (inactive) |
| CCOCn1c(-c2ccc(Cl)cc2)c(C#N)c(Br)c1C(F)(F)F | 14.2% (inactive) |

Target: Nuclear receptor ROR-gamma (Homo sapiens) (UniProt P51449)
Assay: qHTS assay for small molecule antagonists of the retinoid-related orphan receptor gamma (ROR-gamma) signaling pathway (AID 651802); further: nearly all actives have a fitted effect of over 60% in size; further: potency means the concentration at half of the fitted maximal effect;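 on activity change, negative = inhibition: CHO cells with doxycycline-induced ROR-gamma expression; luciferase reporter luminescence driven by ROR response element; on the % scale 0 is the no-effect control and ±100 the full control effect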
Details: ROR-gamma antagonist cell reporter assay; series mostly up to 92.2 µM; activity change, negative = inhibition: at the top concentration
Procedure, shortened: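 Doxycycline-induced reporter activity in engineered CHO cells (TET-inducible ROR, RORE-LUC) was measured by luminescence after 16hr compound exposure at 37C.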

Chain of Nuclear receptor ROR-gamma (Homo sapiens) (P51449 whole entry, looked up): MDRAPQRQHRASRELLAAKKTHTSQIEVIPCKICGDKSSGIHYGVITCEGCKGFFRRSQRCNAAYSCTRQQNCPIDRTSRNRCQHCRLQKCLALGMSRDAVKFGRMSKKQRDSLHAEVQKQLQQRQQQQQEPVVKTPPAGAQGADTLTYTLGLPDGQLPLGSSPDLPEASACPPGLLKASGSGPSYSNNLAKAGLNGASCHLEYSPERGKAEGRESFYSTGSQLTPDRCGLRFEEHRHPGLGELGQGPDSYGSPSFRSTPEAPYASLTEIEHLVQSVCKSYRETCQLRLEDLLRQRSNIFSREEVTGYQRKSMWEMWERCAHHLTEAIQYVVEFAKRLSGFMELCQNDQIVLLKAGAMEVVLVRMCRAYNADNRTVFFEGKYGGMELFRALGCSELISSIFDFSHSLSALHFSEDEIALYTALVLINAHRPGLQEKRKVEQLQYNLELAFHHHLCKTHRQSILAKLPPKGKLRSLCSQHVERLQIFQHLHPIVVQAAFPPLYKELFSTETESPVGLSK

| SMILES | activity change, negative = inhibition | Potency |
| --- | --- | --- |
| CC(CCl)OC(C)CCl (stereo not given) | 44.3% (inactive) |  |
| Cc1c(N)cccc1N | 29.2% (inactive) |  |
| OCC(CBr)(CBr)CBr | 6.58% (inactive) |  |
| O=NO |  | inactive |
| Oc1cc(Cl)cc(Cl)c1Cl |  | 18.8 µM (active) |
| c1ccc2c(c1)ccc1ncccc12 | 44.6% (inactive) |  |
| Cc1cccc(C)c1 | -2.66% (inactive) |  |
| Cc1ccc(N)c([N+](=O)[O-])c1 | 59.3% (inactive) |  |
| [O-][N+](=Nc1ccccc1)c1ccccc1 | 92.7% (inactive) |  |
| O=C1OC(=O)c2c(Br)c(Br)c(Br)c(Br)c21 | -14.9% (inactive) |  |
| c1c[nH]cn1 | 6.45% (inactive) |  |

Tested on: not listed separately
Assay: qHTS assay for small molecule agonists of the antioxidant response element (ARE) signaling pathway measured by Nrf2-dependant transcriptional activity (AID 720636; active means well fitted curve in the direction sought with a large enough effect in the repeat runs; an effect the other way counts as inactive or inconclusive; further: % of control where 0% means no effect)
Details: ARE-luc HepG2, Nrf2 luciferase reporter, 16 h; series mostly up to 92.4 µM; activation: at the top concentration
Procedure, shortened: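 ARE-luc HepG2 cells carrying an Nrf2-responsive luciferase reporter were plated in medium with 1% dialyzed FBS, left 6 hr at 37 C to attach, then exposed to compound for 16 hr. Luciferase luminescence was read after ONE-Glo addition.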

| SMILES | activation |
| --- | --- |
| CCOP(=O)(SC(C)CC)N1CCSC1=O (stereo not given) | -0.152% (inactive) |
| N#CC(Br)(Br)C(N)=O | 2.08% (inactive) |
| CON=C(C(=O)OC)c1ccccc1CO/N=C(\C)c1cccc(C(F)(F)F)c1 | -0.679% (inactive) |
| ClC1=C(Cl)[C@]2(Cl)[C@H]3[C@H]([C@@H]4C=C[C@H]3C4)[C@]1(Cl)C2(Cl)Cl | -0.807% (inactive) |
| CCOCn1c(-c2ccc(Cl)cc2)c(C#N)c(Br)c1C(F)(F)F | -0.699% (inactive) |

Tested on: not listed separately
Assay: qHTS assay for small molecule agonists of the antioxidant response element (ARE) signaling pathway measured by Nrf2-dependant transcriptional activity - cell viability counter screen (AID 720653; active means well fitted curve in the direction sought with a large enough effect in the repeat runs; an effect the other way counts as inactive or inconclusive; further: on the % scale 0 is the no-effect control and ±100 the full control effect)
Details: ARE-bla HepG2 viability, CellTiter-Glo ATP luminescence, 16 h; max response: stronger effect = lower value
Procedure, shortened: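 ARE-bla HepG2 cells (2,000/well) rested 5 hrs at 37C/5% CO2, then exposed to compounds in DMSO for 16 hrs. Viability was read in the same wells as intracellular ATP by luminescence, 30 min at room temperature after reagent addition.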

| SMILES | max response |
| --- | --- |
| CCOP(=O)(SC(C)CC)N1CCSC1=O (stereo not given) | 14.1% (inactive) |
| CC(C)NC(=O)N1CC(=O)N(c2cc(Cl)cc(Cl)c2)C1=O | 1.07% (inactive) |
| ClC1=C(Cl)[C@]2(Cl)[C@H]3[C@H]([C@@H]4C=C[C@H]3C4)[C@]1(Cl)C2(Cl)Cl | -24.6% (inactive) |

Tested on: not listed separately
Assay: qHTS assay for cell viability of HEK293 cells (AID 743288); further: nearly all actives have a fitted effect of over 50% in size; further: potency means the concentration at half of the fitted maximal effect; on max response: on the % scale 0 is the no-effect control and ±100 the full control effect
Details: ATP luminescence (CellTiter-Glo), 18 h; max response: stronger effect = lower value
Procedure, shortened: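 ATP luminescence (CellTiter-Glo) reports metabolically competent cell number after parental HEK293 cells, 2,000/well, were treated with DMSO-dissolved compounds for 18 h at 37 C; reagent incubation 30 min, room temperature.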

| SMILES | max response | Potency |
| --- | --- | --- |
| CCOP(=O)(SC(C)CC)N1CCSC1=O (stereo not given) | 6.21% (inactive) |  |
| CON=C(C(=O)OC)c1ccccc1CO/N=C(\C)c1cccc(C(F)(F)F)c1 | -22.9% (inactive) |  |
| CC(C)NC(=O)N1CC(=O)N(c2cc(Cl)cc(Cl)c2)C1=O | -6.95% (inactive) |  |
| CCOCn1c(-c2ccc(Cl)cc2)c(C#N)c(Br)c1C(F)(F)F |  | 7.94 µM (active) |

Tested on: not listed separately
Assay: qHTS assay for cell viability of the p53RE-bla HCT-116 cell line (AID 743292); further: nearly all actives have a fitted effect of over 55% in size; further: potency means the concentration at half of the fitted maximal effect; on activity change, negative = cytotoxicity: on the % scale 0 is the no-effect control and ±100 the full control effect
Details: p53RE-bla HCT-116 viability, ATP luminescence, 16 h; series mostly up to 95 µM; activity change, negative = cytotoxicity: at the top concentration
Procedure, shortened: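 CellSensor p53RE-bla HCT-116 cells, 4,000/well, preincubated 5 h at 37 C, then exposed to compounds in DMSO for 16 h at 37 C. Viability read as CellTiter-Glo luminescence (intracellular ATP) after 30 min at room temperature.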

| SMILES | Potency | activity change, negative = cytotoxicity |
| --- | --- | --- |
| O=C1C(Cl)=C(Cl)C(=O)c2ccccc21 | 50.1 µM (active) |  |
| N#CC(Br)(Br)C(N)=O |  | -5.73% (inactive) |
| CON=C(C(=O)OC)c1ccccc1CO/N=C(\C)c1cccc(C(F)(F)F)c1 |  | -10.3% (inactive) |
| CC(C)NC(=O)N1CC(=O)N(c2cc(Cl)cc(Cl)c2)C1=O |  | -10.1% (inactive) |
| ClC1=C(Cl)[C@]2(Cl)[C@H]3[C@H]([C@@H]4C=C[C@H]3C4)[C@]1(Cl)C2(Cl)Cl | 44.7 µM (active) |  |
| CCOCn1c(-c2ccc(Cl)cc2)c(C#N)c(Br)c1C(F)(F)F | 6.31 µM (active) |  |

Tested on: not listed separately
Assay: qHTS assay for small molecule activators of the human pregnane X receptor (PXR) signaling pathway (AID 720659; call rule not given here; further: 0% is about no effect)
Details: DPX-2 HepG2 CYP3A4-luciferase, 24 h; series mostly up to 92.3 µM; activation: at the top concentration

| SMILES | activation |
| --- | --- |
| O=C1C(Cl)=C(Cl)C(=O)c2ccccc21 | 21.9% (inactive) |
| N#CC(Br)(Br)C(N)=O | 10.2% (inactive) |
| CCOCn1c(-c2ccc(Cl)cc2)c(C#N)c(Br)c1C(F)(F)F | -12.2% (inactive) |
